This passage reports Potency and activity change, negative = inhibition results from PubChem BioAssay AID1671190 (National Center for Advancing Translational Sciences (NCATS), 2021).

Values joined by “and” are separate entries in the source; they are usually repeats but may differ in a detail not shown here. Identical values can stand only once. The whole screen tested about 580,000 compounds, of which about 6,100 (1.1%) were called active. A call without a number means that no potency is given here. Another 15% or so got no clear call; they are omitted. Only a selection was taken, and actives are over-represented in it overall. A number with no mark means an inactive call. Calls come from the whole dose curve; as a rule, active = well fitted inhibition curve with a large enough effect; inconclusive = small, poorly fitted or top-dose-only effect, or another doubt; inactive = no such curve, though single readings can be large or run the other way.
Potency is the fitted concentration of half-maximal effect.

The target in the experiment is Polyunsaturated fatty acid lipoxygenase ALOX12 (Homo sapiens) (UniProt P18054). Nature of the experiment: Primary qHTS assay for inhibitors of human arachidonate 12S-lipoxygenase (ALOX12): Round 2. As to conditions: purified 12hLO, xylenol orange hydroperoxide absorbance; series mostly up to 108 µM. Summed up: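 Purified human 12hLO (150 nM final) in 25 mM Hepes, 0.01% Triton X-100, pH 7.0 was preincubated 15 min at room temperature with compound. Then 40 uM arachidonic acid was added, 30 min. Hydroperoxide was read by Fe-XO absorbance ratio 573/405 nm.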
Polyunsaturated fatty acid lipoxygenase ALOX12 (Homo sapiens), sequence (P18054 whole entry, looked up): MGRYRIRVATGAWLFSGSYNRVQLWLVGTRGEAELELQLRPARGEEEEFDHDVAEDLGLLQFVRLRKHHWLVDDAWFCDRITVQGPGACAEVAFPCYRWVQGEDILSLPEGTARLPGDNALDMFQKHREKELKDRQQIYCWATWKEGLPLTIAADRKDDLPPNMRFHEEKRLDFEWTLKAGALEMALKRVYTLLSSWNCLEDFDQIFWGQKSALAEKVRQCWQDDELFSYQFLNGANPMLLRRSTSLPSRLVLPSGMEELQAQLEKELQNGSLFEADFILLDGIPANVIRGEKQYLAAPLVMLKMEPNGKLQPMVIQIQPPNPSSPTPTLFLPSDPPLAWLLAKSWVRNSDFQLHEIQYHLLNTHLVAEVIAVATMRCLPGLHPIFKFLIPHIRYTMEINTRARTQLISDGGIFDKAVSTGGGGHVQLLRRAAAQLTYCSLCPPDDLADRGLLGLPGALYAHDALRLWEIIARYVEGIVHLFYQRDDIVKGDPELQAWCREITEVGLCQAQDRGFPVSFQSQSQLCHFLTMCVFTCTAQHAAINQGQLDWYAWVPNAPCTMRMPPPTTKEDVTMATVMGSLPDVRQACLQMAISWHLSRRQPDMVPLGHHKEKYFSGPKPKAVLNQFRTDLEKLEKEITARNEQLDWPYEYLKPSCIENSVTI
In general terms: In qHTS, concentration-response curves come from the screen itself.
For `COc1ccc(S(=O)(=O)N2CCN(Cc3ncc(-c4ccc(F)cc4)o3)CC2)cc1`, the Potency entry is “inactive”.

For the molecule `O=C(NCCNC(=O)C1CC1)c1c[nH]c2ccccc12`, the Potency result was “inactive”.

For the molecule `COc1ccc(C(C#N)=C2C=CC(=NO)c3ccccc32)cc1`, the Potency was 39.8 µM (active).

On to `O=C(NCC1(COc2ccc(C(F)(F)F)cn2)C[C@@H](O)[C@@H](O)C1)c1ccc(F)cc1` (some centres undefined), for which the Potency result is “inactive”.

Turning to `CC(C)C(=O)N1CCN(C(=O)c2cc3ccccc3n2C)CC1`, the Potency entry is “inactive”.

With `CC(=O)Nc1ccc2c3c(ccc([N+](=O)[O-])c13)CC2`, the Potency result was “inactive”.

As for `COc1cccc(C2/C(=C(/O)c3ccc(F)cc3)C(=O)C(=O)N2CCN(C)C)c1` (centres undefined), the Potency result is “inactive”.

Regarding `C[N+]1(CCNC(=O)/C=N/O)CCCCC1`, the Potency is 6.31 µM (active).

With `COC(=O)Nc1ccc(S(=O)(=O)Nc2cc(OC)nc(OC)n2)cc1`, the Potency entry is “inactive”.

On to `O=C(CCN1CCN(C/C=C/c2ccccc2)CC1)Nc1cccc(F)c1`, for which the Potency result is “inactive”.

For the molecule `CCn1nc(C(=O)N(C)Cc2cnn(-c3ccccc3)c2)c2ccccc2c1=O`, the Potency entry was “inactive”.

For the molecule `CN1CCN(c2ccc3nnc(C4CCC4)n3n2)CC1`, the Potency entry is “inactive”.

Take `Cc1ccc(S(=O)(=O)N(CC(=O)Nc2cccnc2)c2ccc(Br)cc2)cc1`: the Potency was 22.4 µM (active).

In the case of `CCn1nc(C)cc1-c1nn2c(-c3cccc(Cl)c3Cl)nnc2s1`, the Potency entry is “inactive”.

For `Cc1c(CCC(=O)NCc2ccc3c(c2)OCO3)c(=O)oc2cc(O)ccc12`, the Potency result is “inactive”.

As to `CCN1CCN(c2cc3nc(C)n(Cc4ccccc4)c(=O)c3cc2NC(=O)c2ccccc2F)CC1`, the Potency result was “inactive”.

As to `O=C1Cc2c(-c3ccc(Oc4ccccc4)cc3)n[nH]c2CN1CCc1ccncc1`, the Potency result is “inactive”.

As to `O=C(NCc1ccccc1)c1cccc(NC(=O)C2CCCCC2)c1`, the Potency result was “inactive”.

On to `CC(C)Oc1ccc(NC(=O)c2cc3ccccc3o2)cc1`, for which the Potency entry is “inactive”.

With `S=C(NCc1ccccc1)Nc1ccc(NC(=S)NCc2ccccc2)c(Cl)c1`, the Potency result was “inactive”.

In the case of `CSc1ccccc1N=Cc1ccc(Cl)c(Cl)c1`, the Potency result was “inactive”.

Take `Cc1ccccc1N1CCN(S(=O)(=O)c2ccc3ccccc3c2)CC1`: the Potency entry is “inactive”.

As for `COc1cccc(/C=C2\Oc3cc(OS(=O)(=O)c4ccc(C)cc4)ccc3C2=O)c1OC`, the Potency result is “inactive”.

For the molecule `O=C(NCCc1ccco1)C1c2ccccc2C(=O)N(Cc2ccccc2)C12CCCC2` (centres undefined), the Potency entry is “inactive”.

On to `Nc1ccc(SCCN2C(=O)c3ccccc3C2=O)cc1`, for which the Potency entry is “inactive”.

Regarding `O=[N+]([O-])c1ccccc1CN1C[C@H](O)C[C@H]1c1nc(-c2ccc(F)cc2)no1`, the Potency was 39.8 µM (active).

As for `CN(C)C[C@@H]1CN(Cc2ccccn2)C[C@H]1NC(=O)c1cc(F)ccc1Cl`, the Potency entry is “inactive”.

Consider `O=C(COc1ccc2ccccc2c1)Nc1nc2n(n1)C(c1ccc(Cl)cc1)CC(=O)N2` (centres undefined), for which the Potency result was “inactive”.

In the case of `COc1ccc(C(=O)NCc2ccc(C)cc2)cc1S(=O)(=O)N1CCCC1`, the Potency result was “inactive”.

For `S=C(Cc1ccccc1)SC/C=C/c1ccccc1`, the Potency entry was “inactive”.

As for `Cc1ccc(-c2nc3ccccc3o2)cc1NC(=O)C1CC1`, the Potency result was “inactive”.

Turning to `O=C(Nc1ccc(Cl)nc1)c1ccc2cc[nH]c2n1`, the activity change, negative = inhibition is 5.64% [at 12.5 µM] and 1.76% [at 12.5 µM].

`CC(C)(C)c1ccc(C(=O)NCC(c2ccco2)S(=O)(=O)c2ccc(F)cc2)cc1` (centres undefined): the Potency entry is “inactive”.

`CCCOc1ccc(-c2nc(C#N)c(N3CCN(C(=O)c4ccco4)CC3)o2)cc1`: the Potency result is “inactive”.

As to `Oc1cc2c(cc1O)CN(C(=S)NCCc1ccc(Cl)cc1)CCC2`, the Potency is 17.8 µM (active).

In the case of `O=C(Nc1ccc2nc(SCC(=O)N3CCCc4ccccc43)sc2c1)c1ccc(F)cc1`, the Potency result was “inactive”.

Take `CCN(CC)S(=O)(=O)c1ccc2c(c1)c(=O)n(CC(=O)N1CCCCCC1)c(=O)n2C`: the Potency entry was “inactive”.

As to `C=CCOc1cccc(C2C(C(=O)c3ccc(C)o3)=C(O)C(=O)N2c2nnc(C)s2)c1` (centres undefined), the Potency is 39.8 µM (active).

On to `CCCCCCCCCC(=O)NN=C1CCCCCCCCCCC1`, for which the Potency result is “inactive”.

Regarding `CC(C)C(=O)Nc1ccc(-c2nc3ccccc3o2)cc1`, the Potency result was “inactive”.

Take `NNc1nc2c(Cl)cccc2s1`: the Potency was 17.8 µM (active).

For the molecule `CC(=O)c1c(C)[nH]c(C(=O)c2oc3ccc(Cl)cc3c2C)c1C`, the Potency result was “inactive”.

On to `Cc1cccc(CN2CCC3(Cc4ccccc4CNC3=O)C2)c1` (centres undefined), for which the activity change, negative = inhibition is 3.12% [at 6.33 µM].

With `CNc1c(NC(=O)Nc2ccc(F)cc2F)c(=O)oc2ccccc12`, the Potency result is “inactive”.

In the case of `COc1cccc(S(=O)(=O)N2CCCCCCNC(=O)[C@@H]3CCC[C@@H]32)c1`, the Potency entry is “inactive”.

For `Cc1cc2cc(-c3c(C)noc3C)nc(NCc3cccnc3)c2o1`, the Potency result is “inactive”.

Consider `CCn1cc(CN2CCCC23CCN(c2ccc(C(F)(F)F)cn2)CC3)cc1C#N`, for which the Potency entry is “inactive”.

As to `O=C(c1cc(-c2cccs2)on1)N1CCCC1c1ccccc1F` (centres undefined), the Potency entry is “inactive”.

Regarding `CCOc1ccc(-n2c(N)c(C(=O)NCC3CCCO3)sc2=S)cc1` (centres undefined), the Potency entry was “inactive”.

As to `Cc1ccc2nc(COc3cccc(NC(=O)c4cccc(Cl)c4)c3)cc(=O)n2c1`, the Potency result is “inactive”.

Consider `Cc1ccc(CS(=O)Cc2ccc(Cl)cc2)cc1` (centres undefined), for which the Potency result is “inactive”.

With `CC(C)CNC(=S)NNC(=O)c1nn(C)cc1Cl`, the Potency entry was “inactive”.

Consider `Cc1cccc(NC(=O)c2cccc(C(=O)Nc3cccc(C)c3C)n2)c1C`, for which the Potency was 3.16 µM (active).

Take `COc1ccc2[nH]cc(CCNC(=O)CNc3nc(Cl)nc4nc[nH]c34)c2c1`: the Potency entry was “inactive”.

Regarding `CCCCN1C(SCC(=O)N2CCCC2)=NS(=O)(=O)c2ccccc21`, the Potency result is “inactive”.

In the case of `CC(C)(C)c1ccc(C(=O)NN=C2CCCCC2)cc1`, the Potency result was “inactive”.

`Cc1ccc(C(=O)Nc2ccc3c(N4CCCCC4)ncnc3c2)s1`: the Potency result is “inactive”.

With `Cc1cc2ccccc2n1CC(=O)Nc1ccc(Oc2ccccc2)cc1`, the Potency entry is “inactive”.

As to `CC(C)c1noc(-c2cn(C3CCN(C(=O)COc4ccc(F)cc4)CC3)nn2)n1`, the Potency entry is “inactive”.

Regarding `CCOC(=O)c1c(C)oc2ccc(N(C(=O)c3ccncc3)S(=O)(=O)c3ccc(CC)cc3)cc12`, the Potency entry is “inactive”.

With `CCN1CCC2(CC1)N=C(c1ccc(F)cc1)C(=S)N2C(=O)c1ccc(C)cc1`, the Potency is 50.1 µM (active).

Take `O=[N+]([O-])c1cc(Cl)cc(/C=N/NC(=S)Nc2cc(S(=O)(=O)N3CCOCC3)ccc2Cl)c1O`: the Potency was 25.1 µM (active).

For `N#CC1=C(N)Oc2[nH]c(=S)[nH]c(=O)c2C12C(=O)Nc1ccccc12` (centres undefined), the Potency is 14.1 µM (active).

In the case of `CCOc1ccc(NC(=O)C(=O)c2c[nH]c3ccccc23)cc1`, the Potency result was “inactive”.

In the case of `FC(F)(F)c1ccccc1-c1nc(-n2ccnc2)c2ccccc2n1`, the Potency was 15.8 µM (active).

Regarding `CCCCN(C)C(=O)CCNC(=O)Cn1cnc2sc3c(c2c1=O)CCCC3`, the Potency entry was “inactive”.

Regarding `COc1ccc(NC(=O)O[C@@H]2CO[C@H]3[C@@H]2OC[C@@H]3NC(=S)Nc2cccc3ccccc23)cc1`, the Potency result was “inactive”.

In the case of `O=C(CSc1ncnc2sc3c(c12)CCCC3)Nc1ccc(F)cc1`, the Potency entry is “inactive”.

Regarding `O=C(NCc1coc(-c2cccs2)n1)C1CCCN(C(=O)c2ccc(F)cc2)C1` (centres undefined), the Potency result was “inactive”.

For `C=CCc1ccc(OCC(O)CN2CCN(Cc3ccccc3)CC2)c(OC)c1` (centres undefined), the Potency entry was “inactive”.

For the molecule `Cc1ccc(NC(=O)CN(C)C(=O)c2nn(-c3ccccc3)c3c2CCC3)cc1`, the Potency result was “inactive”.

Consider `O=C(Nc1ccc2nc(SCCOc3ccccc3)sc2c1)c1ccco1`, for which the Potency result is “inactive”.

For the molecule `CC(C)c1ccc(C2CC(=O)N3CN(C4CCCCC4)CSC3=C2C#N)cc1` (centres undefined), the Potency was 17.8 µM (active).

As to `CCOc1cc(C2/C(=C(/O)c3ccc(S(=O)(=O)N4CCCCC4)cc3)C(=O)C(=O)N2CCOC)ccc1O` (centres undefined), the Potency entry was “inactive”.

As to `N#Cc1c(-c2ccc(F)cc2)cc(C2CC2)nc1SCC(=O)c1cccs1`, the Potency entry was “inactive”.

Turning to `COC(=O)C(NC(C)=O)(Nc1nc2c(s1)CCCC2)C(F)(F)F` (centres undefined), the Potency is 17.8 µM (active).

`COc1ccc(-c2cn(-c3ccc(OC)cc3)c(=S)[nH]2)cc1`: the Potency was 25.1 µM (active).

As for `CCc1cccc(C)c1NC(=O)Cn1ccn(-c2ccccc2)c(=O)c1=O`, the Potency result was “inactive”.

On to `COc1cccc2cc(S(=O)(=O)c3ccc(Cl)c(Cl)c3)c(=O)oc12`, for which the Potency result is “inactive”.

As to `CC1CCCC(NC(=O)c2c(F)cccc2F)C1C` (centres undefined), the Potency result is “inactive”.

As for `Cn1c(=O)c2c(ncn2CCC(=O)NCc2ccc(F)cc2)n(C)c1=O`, the Potency result is “inactive”.

With `COc1ccccc1NS(=O)(=O)c1ccc2oc(SCCOc3ccccc3F)nc2c1`, the Potency entry was “inactive”.

For the molecule `COc1c(CNCc2cccnc2N2CCOCC2)c(C)nn1C`, the Potency result is “inactive”.

On to `CC(=O)Oc1cccc(N2C(=O)CC(Nc3ccc(N4CCOCC4)cc3)C2=O)c1` (centres undefined), for which the Potency is 35.5 µM (active).

With `Cn1ccnc1CNCC1(COc2ccc(C(F)(F)F)cn2)C[C@@H](O)[C@@H](O)C1` (some centres undefined), the Potency result is “inactive”.

As to `Cc1ccc(/C=N/Nc2ccccc2C(F)(F)F)cc1`, the Potency result was “inactive”.

As to `Cc1cnc(CNc2cc(-c3c(C)noc3C)ncn2)cn1`, the Potency entry is “inactive”.

With `O=C(NC(Cc1ccccc1)C(=O)O)c1cccc(C(F)(F)F)c1` (centres undefined), the Potency entry is “inactive”.

In the case of `COc1ccc(C2/C(=C(/O)c3ccc(OC(C)C)cc3)C(=O)C(=O)N2CCCN2CCOCC2)cc1` (centres undefined), the Potency entry is “inactive”.

For the molecule `N#CCCn1cc(C(=O)CN2C(=O)NC3(CCOc4ccccc43)C2=O)c2ccccc21` (centres undefined), the Potency result was “inactive”.

Regarding `CCCn1nc(C(=O)NC2CCN(C(C)C)CC2)c2ccccc2c1=O`, the Potency entry was “inactive”.

On to `O=C(Nc1ccccc1)Nc1cc(S(=O)(=O)N2CCOCC2)ccc1NCC1CCCO1` (centres undefined), for which the Potency result is “inactive”.

On to `CC(C)NC(=S)NN=C1CCCCCCCCCCC1`, for which the Potency was 35.5 µM (active).

`O=C1[C@@H]2C[C@@H](CN2Cc2ccc3ccccc3n2)Oc2ccccc2N1Cc1ccccc1`: the Potency is 8.91 µM (active).

Turning to `O=C(c1cccc(Cl)c1)N1CCc2nc(C3CC3)nc(-c3ccc(Cl)cc3)c2C1`, the Potency result is “inactive”.

In the case of `Cc1ccc(N/N=C/C=C/c2ccccc2)cc1Cl`, the Potency was 2.82 µM (active).

With `COC(=O)COc1ccc2c(=O)c(Oc3ccccc3Br)coc2c1`, the Potency result is “inactive”.

As to `COc1cccc(CN(C(=O)c2oc3cc(Br)ccc3c2C)C2CCS(=O)(=O)C2)c1` (centres undefined), the Potency entry is “inactive”.

For the molecule `CSc1ccccc1NC(=O)Cc1ccc(Br)cc1`, the Potency entry was “inactive”.
